HIF-2a inh – HIF-2a reporter inhibitors, primary screen, luminescence, 786-0 RCC cells | inhibition, % at 18.8 µM | 786-0 RCC cells HIF-2a reporter, luciferase luminescence, overnight | actives 0.72% (n = 360,000);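 active = inhibition of the luminescence signal of 40% or more relative to plate controls, in a single-dose primary screen at 18.75 µM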
Peg3 prom inh – Peg3 promoter-driven luciferase inhibitors, primary screen, cell-based, HeLa, luciferase luminescence; HeLa PEG-Prom luciferase reporter, overnight; inhibition, % at 20 µM; actives 1.7% (n = 360,000); AID 588405, 2011;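 active = inhibition of at least 50% at 20 µM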
CF NFkB block – inhibitors of PAF-induced NF-kB signaling, primary screen, cell-based, GFP fluorescence, uHTS. actives 0.86% (n = 360,000). KKLEB NF-kB-GFP reporter, GFP fluorescence overnight. inhibition, % at 5 µM. AID 588850, 2011;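 active = at least 50% inhibition at 5 µM, scaled per plate between neutral and stimulator controls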;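 also: PAF is a Pseudomonas aeruginosa culture filtrate used as stimulus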
KKLEB tox – cytotoxicity in KKLEB CF airway cells, primary screen, cytotoxicity control for CF NF-kB inhibitor project, cell-based, uHTS, fluorescence assay plates | KKLEB CF airway cells viability, ATPlite luminescence, overnight; hits give low values; cells stimulated with P. aeruginosa culture filtrate | activity change (cytotoxicity), % at 5 µM | actives 0.36% (n = 360,000);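 active = corrected activity change at or below -50% at 5 µM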
ABHD5-PLIN5 inh – ABHD5-PLIN5 interaction inhibitors, primary screen, cell lysate, split luciferase complementation, luminescence; Split G. princeps luciferase complementation, 4 h; inhibition, % at 4 µM; Perilipin-5 (Homo sapiens) + 1-acylglycerol-3-phosphate O-acyltransferase ABHD5 (Homo …; actives 0.78% (n = 360,000);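 active = inhibition above the mean inhibition across every tested compound plus 3 SD, cut at about 22% in these data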
Mdm2-MdmX inh – inhibitors of human Mdm2-MdmX association, primary screen, cell-based, luminescence, split luciferase, SaOS-2, uHTS; Protein Mdm4 (Homo sapiens) + E3 ubiquitin-protein ligase Mdm2 (Homo sapiens), …; inhibition, % at 8 µM; SaOS-2 split-luciferase Mdm2/MdmX complementation; actives 3% (n = 330,000);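 active = inhibition of at least 50% at 8 µM in the primary screen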
ABHD5 PLIN5 conf – ABHD5-PLIN5 interaction inhibitors, confirmation, biochemical, luminescence; inhibition, % at 4 µM; shares compounds with ABHD5-PLIN5 inh; actives 67% (n = 2,200); AID 651612, 2012; in the data active = inhibition above about 23%
HNF4 counter – HNF4 dimerization inhibitors, counter-screen for ABHD5-PLIN5 interaction inhibitor project, biochemical, split-luciferase complementation, luminescence. inhibition, % at 4 µM. shares compounds with ABHD5-PLIN5 inh. actives 77% (n = 2,200);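 active = mean inhibition across replicate wells exceeding the computed hit threshold, cut at about 13% in these data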;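 also: light from luciferase halves that rejoin when HNF4 fusion proteins dimerize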
Target sequence (P41235 whole entry, looked up, the tested form may be a part): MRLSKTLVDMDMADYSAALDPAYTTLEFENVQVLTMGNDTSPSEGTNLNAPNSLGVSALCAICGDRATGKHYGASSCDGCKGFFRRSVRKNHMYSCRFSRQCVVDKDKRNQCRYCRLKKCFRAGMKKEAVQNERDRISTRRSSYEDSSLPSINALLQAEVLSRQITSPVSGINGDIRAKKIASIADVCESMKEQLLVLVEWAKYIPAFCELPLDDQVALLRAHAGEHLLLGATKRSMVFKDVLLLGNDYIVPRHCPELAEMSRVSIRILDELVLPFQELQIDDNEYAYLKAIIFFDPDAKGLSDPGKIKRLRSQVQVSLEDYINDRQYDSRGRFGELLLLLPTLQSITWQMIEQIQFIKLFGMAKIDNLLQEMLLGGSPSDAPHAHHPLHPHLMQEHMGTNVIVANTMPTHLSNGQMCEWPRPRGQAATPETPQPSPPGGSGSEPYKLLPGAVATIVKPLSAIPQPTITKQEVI
Each line names hits and unclear results; the compound was inactive in the other large screens (follow-up assays come after a bar, where shown); ! = repeats disagree. Compounds with a hit are over-represented: about 4.6% of the library has one in this group of screens.

Cn1c(=O)c2cc(S(=O)(=O)Nc3cc(C(=O)O)cc(C(=O)O)c3)ccc2n(C)c1=O	none
O=C1C(=O)C(Cl)=C(Cl)C(Cl)=C1Cl	ABHD5-PLIN5 inh 27.0 (no result: Mdm2-MdmX inh) | ABHD5 PLIN5 conf 51.4 | HNF4 counter 29.0
C=CCn1c(=O)[nH]c2cc(C(=O)N3CCN(c4cc(C)ccc4C)CC3)ccc2c1=O	none
O=C(OC1CCOC1=O)c1ccc(Cl)c(S(=O)(=O)N2CCOCC2)c1 (stereo not drawn)	none
COC(=O)c1c(NC(=O)c2ccccc2N(C)S(=O)(=O)c2ccccc2)sc2c1CCCC2	none (no result: Mdm2-MdmX inh)
Cc1ccc2nc(-c3ccc(NC(=O)CN4CCN(C(=O)c5ccco5)CC4)cc3)sc2c1	ABHD5-PLIN5 inh 27 | ABHD5 PLIN5 conf inactive | HNF4 counter inactive
Cc1ccc(C)c(/C=C/C(=O)c2ccccc(=O)c2O)c1	HIF-2a inh 72, ABHD5-PLIN5 inh 30 (no result: Mdm2-MdmX inh) | ABHD5 PLIN5 conf 56 | HNF4 counter 35
Cc1ccc(/C=[N+](\[O-])c2ccccc2C)o1	ABHD5-PLIN5 inh 23 | ABHD5 PLIN5 conf inactive | HNF4 counter inactive
CC12CCC(=O)C=C1CCC1C2CCC2(C)C1CC[C@]2(O)C(=O)CO (stereo partly drawn)	none
N#Cc1ccccc1OCc1cn(CC(=O)c2ccc(O)cc2)nn1	ABHD5-PLIN5 inh 31 (no result: Mdm2-MdmX inh) | ABHD5 PLIN5 conf 66 | HNF4 counter 39
Cc1ccc(NN2C(=O)C=C(c3ccccc3)C2=O)cc1	Peg3 prom inh 85, ABHD5-PLIN5 inh 92 | ABHD5 PLIN5 conf 100 | HNF4 counter 105
CN(Cc1nc2ccccc2c(=O)[nH]1)C(=O)c1cc(-c2ccc(Br)cc2)nc2ccccc12	none (no result: Mdm2-MdmX inh)
Nc1nc(Sc2ccc([N+](=O)[O-])c3nonc23)c2[nH]cnc2n1	Peg3 prom inh 67, ABHD5-PLIN5 inh 53 (no result: Mdm2-MdmX inh) | ABHD5 PLIN5 conf 83 | HNF4 counter 110
COC(=O)CC1SC(=O)NC1=O (stereo not drawn)	ABHD5-PLIN5 inh 39.2 | ABHD5 PLIN5 conf inactive | HNF4 counter inactive
Cc1ccc(CNC(=O)C2(C)CCN2C(=O)Cc2ccc(C(C)(C)C)cc2)cc1 (stereo not drawn)	none (no result: Mdm2-MdmX inh)
CN(C)C(=O)CCc1ccc2c3c([nH]c2c1)[C@]1(C)[C@@H](C(=O)N2CCCCC2)C[C@H](CC(=O)NCC24CC5CC(CC(C5)C2)C4)C(=O)N1CC3	none
Cc1ccccc1NC(=O)c1ccc([N+](=O)[O-])o1	none
CCCCC(CC)COP(=O)(OCC(CC)CCCC)OCC(CC)CCCC (stereo not drawn)	none
COc1ccc(C(=O)Nc2nc(C)c(C)s2)cc1OC	none
Cc1ccc2nc(/C(C#N)=C\c3ccc(N4CCOCC4)o3)[nH]c2c1	ABHD5-PLIN5 inh 23.7 | ABHD5 PLIN5 conf 30.6 | HNF4 counter 43.9
COc1cc(Cl)ccc1OCc1cc(C(=O)N(C)CC2CCCCO2)no1 (stereo not drawn)	none
COc1ccc(OCC(=O)Nc2ccc3oc(-c4ccncc4)nc3c2)cc1	none
CC1(C(=O)NCc2ccc3c(c2)OCO3)CCN1Cc1csc2ccccc12 (stereo not drawn)	none (no result: Mdm2-MdmX inh)
O=C(NCc1ccco1)c1ccc(N2CCCCC2)c([N+](=O)[O-])c1	none
CC(CNC(=O)[C@@H](Cc1ccccc1)NC(=O)CC[C@H]1O[C@@H](n2ccc(=O)[nH]c2=O)[C@H](O)[C@@H]1O)c1ccccc1 (stereo partly drawn)	none (no result: Mdm2-MdmX inh)
Cn1c(=O)c(Nc2ccc(O)cc2)c2c3c(cccc31)C(=O)c1ccccc1-2	ABHD5-PLIN5 inh 25 | ABHD5 PLIN5 conf 22 | HNF4 counter 20
CCn1nc(C(=O)NCc2nnc3ccccn23)c2ccccc2c1=O	none
O=C(NC1CCCCC1)Oc1cc2oc(=O)sc2cc1Br	ABHD5-PLIN5 inh 42.5 | ABHD5 PLIN5 conf inactive | HNF4 counter 41.9
O=C(NC1CCCCC1)C(C1CC1)n1c(=O)c(-c2ccco2)nc2ccccc21 (stereo not drawn)	ABHD5-PLIN5 inh 66 (no result: Peg3 prom inh, CF NFkB block, KKLEB tox, Mdm2-MdmX inh) | ABHD5 PLIN5 conf 71 | HNF4 counter 34
Cc1ccc(C(=O)N(C)CC(=O)Nc2ccc(Cl)c(C(F)(F)F)c2)cc1S(=O)(=O)N1CCCCC1	none
Cc1ccc2nc(-c3ccco3)c(Cc3cccc(F)c3)n2c1	ABHD5-PLIN5 inh 56.4 (no result: Mdm2-MdmX inh) | ABHD5 PLIN5 conf inactive | HNF4 counter 19.9
Cc1oc(-c2ccccc2F)nc1CS(=O)CC(=O)NCc1ccc(F)cc1 (stereo not drawn)	none
COC(=O)C[C@@H]1C[C@@H]2c3cc(NC(=O)NC4CCCCC4)ccc3O[C@@H]2[C@H](CO)O1	none (no result: Mdm2-MdmX inh)
CN(Cc1ccccc1)C(=O)c1ccc(NC(=O)Cc2ccc(NC(=O)C3CCCN(C(=O)c4ccccc4)C3)cc2)cc1 (stereo not drawn)	none (no result: Mdm2-MdmX inh)
N=c1c2c(ncn1CCN1CCOCC1)Oc1cc(O)ccc1C2c1ccccc1 (stereo not drawn)	none
Cn1cc(CN2CCN(c3ncccn3)CC2)c(-c2cccc(Cl)c2)n1	none
Nc1nc(SCc2ccccc2[N+](=O)[O-])c2ncn(Cc3ccccc3)c2n1	none (no result: Mdm2-MdmX inh)
Brc1ccc2nc(-c3ccco3)c(CC3CCCCC3)n2c1	ABHD5-PLIN5 inh 23.8 (no result: Mdm2-MdmX inh) | ABHD5 PLIN5 conf 28.3 | HNF4 counter 37.8
N#C/C(=C\c1ccc(N2CCOCC2)o1)C(=O)NCCc1ccccc1	ABHD5-PLIN5 inh 24.8 | ABHD5 PLIN5 conf inactive | HNF4 counter 31.9
COc1ccc(Cn2c(=O)[nH]c3cc(C(=O)N4CCN(c5ccc(OC)cc5)CC4)ccc3c2=O)cc1	none
O=C(NC1CCCCC1)C(c1ccc(C(F)(F)F)cc1)n1c(=O)c(-c2ccco2)nc2ccccc21 (stereo not drawn)	ABHD5-PLIN5 inh 85 (no result: Peg3 prom inh, CF NFkB block, KKLEB tox, Mdm2-MdmX inh) | ABHD5 PLIN5 conf 90 | HNF4 counter 13
O=C1NC(=O)/C(=C\c2ccc(N3CCOCC3)o2)N1	ABHD5-PLIN5 inh 68 | ABHD5 PLIN5 conf 42 | HNF4 counter 94
N#CC(C#N)=NNc1ccc2cn[nH]c2c1	CF NFkB block 79, ABHD5-PLIN5 inh 48 (no result: Mdm2-MdmX inh) | ABHD5 PLIN5 conf 55 | HNF4 counter 58
COc1cccc(CC2(CO)CCCN(Cc3ccc(-c4ccco4)cc3)C2)c1 (stereo not drawn)	ABHD5-PLIN5 inh 24 | ABHD5 PLIN5 conf 22 | HNF4 counter 32
